# Screening results as filed in PubChem.
# In the library only some 2.2% were active in any assay of this set; here they are far more common.
# KLF5 inh: inhibitors of KLF5 expression; DLD-1 KLF5 promoter-luciferase reporter, luminescence; inhibition, % at 5 µM; actives 0.23% (n = 290,000); AID 1700;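 active means inhibition above a per-plate limit of that plate's mean compound inhibition plus 3 SD, cut at about 60% in these data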;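 further: 0% = DMSO wells and 100% = LY294002 at 200 µM; higher means less KLF5 promoter-driven luciferase light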
# Ba/F3 V617F tox: loss of viability in JAK2V617F-driven Ba/F3 cells | Ba/F3 EpoR-JAK2V617F viability, ATP luminescence | actives 1.1% (n = 220,000) | inhibition, % at 5.6 µM;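 active means inhibition above the campaign mean plus 3 SD over all tested compounds, cut at about 24% in these data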;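 further: cytokine-independent growth of Ba/F3 cells driven by EpoR plus mutant JAK2; 0% = DMSO-treated cells and 100% = JAK inhibitor I control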
# BaF3 parental: reduces parental Ba/F3 cell viability, JAK2V617F counter-screen; CellTiter-Glo ATP luminescence; inhibition, % at 5.6 µM; actives 1.1% (n = 220,000); AID 1486;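 active means inhibition above a per-campaign cutoff, the mean inhibition of all tested compounds plus 3 SD, cut at about 27% in these data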;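 further: 0% = DMSO wells and 100% = JAK Inhibitor I control wells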
# IEC-6 tox: counter-screen for KLF5 inhibitors: cytotoxicity in IEC-6 cells; actives 0.78% (n = 290,000); inhibition, % at 5 µM; AID 1825; IEC-6 cytotoxicity, luminescence viability; in the data active means inhibition above about 22%;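 further: 0% = plate median of test compound wells and 100% = cytotoxic reference compound wells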
# aSyn 5UTR inh: MLPCN primary screen, SNCA 5' untranslated region; inhibition, % (tested at 7.5 µM); actives 0.82% (n = 300,000); alpha-synuclein 5'UTR reporter, inhibitor activity; in the data active means inhibition above about 60%; inconclusive means no clear call, values can overlap the other calls;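 further: H4 neuroglioblastoma cells stably carrying SNCA 5'UTR luciferase fusion; 0% = DMSO wells and 100% = positive control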
# APP 5UTR inh: APP translation inhibition. SH-SY5Y APP 5'UTR-luciferase reporter, luminescence. inhibition, % at 2 µM. actives 0.82% (n = 190,000);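 active means inhibition above a set limit, derived from the sample mean plus 3 SD, cut at about 45% in these data; inconclusive means one replicate passes the limit while the other fails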
# The depositor's hits bear a star; u = inconclusive; x = not tested or not shown.
SMILES,KLF5 inh,Ba/F3 V617F tox,BaF3 parental,IEC-6 tox,aSyn 5UTR inh,APP 5UTR inh
COc1ccc2cc1Oc1ccc(cc1)C[C@H]1c3cc(c(OC)cc3CCN1C)Oc1c(OC)c(OC)cc3c1[C@H](C2)N(C)CC3,x,x,x,x,36,x
Cc1ccc(CNC(=O)c2cc3c(=O)n4ccccc4nc3n(Cc3ccco3)c2=N)cc1,x,x,x,x,-12,x
CCNCC(=O)N1c2ccccc2CCc2ccc(NC(=O)OC(C)C)cc21,12,x,x,8,2,x
Cc1ccsc1C(=O)N1CCN(c2ccccn2)CC1,-6,x,x,5,3,x
CC(C)(C)NC(=O)C(c1cccnc1)N(C(=O)c1ccc(Cl)nc1)C1CCCC1 (stereo not drawn),-21,-3,2,-3,12,12
CN1Cc2c(N3CCOCC3)nc3sc(C#N)c(N)c3c2CC1(C)C,-7,-1,-1,0,-16,x
COc1ccc(OCC(=O)NNC(=O)c2cccc(S(=O)(=O)N(C)C)c2)cc1,12,-4,1,-7,7,50*
CC(=O)c1ccc(NC(=O)c2noc3c2CCC3)cc1,56,2,6,3,71*,-138
CCOc1c(C)cnc2c1c(=O)n(Cc1c(F)cccc1Cl)c(=O)n2C,-20,x,x,-4,-1,x
COc1ccc(OC)c(-n2nnnc2SCC(=O)N2CCN(C(=O)c3ccco3)CC2)c1,-25,1,41*,0,10,3
Cc1cc(=O)[nH]c(N=N/C(=N/Nc2ccccc2C)c2ccccc2)n1,-28,1,2,2,82*,4
CC1CCCCN1CC(O)COc1ccc(OCC(O)CN2CCCCC2C)cc1 (stereo not drawn),-50,x,x,-2,-7,x
C=CCn1c(O)c(N=NC(=S)Nc2cccc(C)c2)c2ccccc21,-14,4,7,20,94*,66*
c1ccc2c(c1)CCN(c1nc3cc4c(cc3s1)OCCO4)C2,-5,2,4,15,75*,-148
COCCNc1nc(N)c([N+](=O)[O-])c(NC2CCCCC2)n1,4,x,x,0,68*,x
CC(C)c1ccc2[nH]c(O)c(N=NC(=O)c3cccc(S(=O)(=O)Nc4ccc(Cl)cc4)c3)c2c1,-21,4,5,1,79*,6
O=C1SCC(c2ccccc2)=NN1Cc1ccccc1,-71,5,32*,3,6,14
Cc1ccc2nsnc2c1S(=O)(=O)NCCc1c(C)[nH]c2ccc(F)cc12,1,2,4,1,-4,x
c1ccc(CN2CCC(Nc3nc(-c4ccccc4)nc4ccccc34)CC2)cc1,-14,-2,4,0,72*,11
COc1ccccc1NC(=O)C(C)OC(=O)CCCN=C1NS(=O)(=O)c2ccccc21 (stereo not drawn),x,x,x,x,-9,x
COc1ccc(NS(=O)(=O)c2ccc(N3CCOCC3)c(NC(=O)c3ccc(F)cc3)c2)cc1,-10,38*,43*,3,-12,-12
COc1ccc(/C=C/C2=CCN(Cc3ccc(OC)cc3)CC2)cc1,5,16,38*,-5,12,13
Fc1cccc(NC(=S)NNc2c3ccccc3nc3ccccc23)c1,-20,-3,7,8,-7,54*
O=C(Nc1ccc(S(=O)(=O)N2CCOCC2)cc1)c1ccc(CN2CCc3ccccc3C2)cc1,5,63*,51*,16,-15,0
O=C(NCCc1ccccc1)C1CCC(=O)N1C1CCCC1 (stereo not drawn),4,x,x,-2,-19,x
SMILES,KLF5 inh,Ba/F3 V617F tox,BaF3 parental,IEC-6 tox,aSyn 5UTR inh,APP 5UTR inh
CC(C)(C)c1ccc(C(=O)Nc2ccc(C(=O)N3CCCC3)cc2)cc1,-18,x,x,2,-1,x
COc1cc(CC(=O)OCC(=O)Nc2ccc3c(c2)OCO3)cc(OC)c1OC,-34,-1,8,-4,1,-24
CCOc1ccc(-c2nc(CSCC(=O)NCc3ccco3)c(C)o2)cc1,18,-3,2,1,46,48*
CCOc1ccc(-n2c(C)cc(/C=N/N(C)C)c2C)cc1,-5,10,37*,2,0,-18
c1ccc(Nc2ncnc3sccc23)cc1,-25,x,x,10,-17,x
CCN(CC)CCCNc1oc(/C=C/c2ccccc2)nc1C#N,-29,-4,3,3,-64,x
O=C(NNC(=O)c1cccnc1SCc1cccc([N+](=O)[O-])c1)c1ccccn1,18,-2,9,5,103*,72*
Cc1csc(=Nc2cccnc2)n1CC1CCCCC1,-14,10,16,-7,11,16
O=C(CN1C(=O)c2ccc(Br)cc2C1=O)NCC1CCCO1 (stereo not drawn),-1,x,x,-2,-23,x
CCC(C)(C)c1ccc(OCCCC[n+]2cccc(C)c2)c(C(C)(C)CC)c1,26,101*,87*,16,21,3
COc1ccc(OCc2cccc(C(=O)Nc3cc(C)on3)c2)cc1,39,1,1,-2,66*,-66
CCOc1ccccc1CN1C(=O)NC2(CCCCCC2)C1=O,-27,x,x,-2,13,x
CNC(=S)N(Cc1ccc(OC)cc1)C1CC(=O)N(c2ccc(Cl)cc2)C1=O (stereo not drawn),-31,0,2,1,9,8
COc1ccc(-c2oc3cccnc3c2C#CC2(O)CCCCC2)cc1,-35,x,x,5,8,x
Cc1nn2cc(-c3ccccc3)nc2s1,-65,4,7,5,-21,-114
CC(NC(=O)CN(c1ccc(Cl)cc1)S(C)(=O)=O)c1ccccc1 (stereo not drawn),-13,x,x,-2,5,x
CCCCOc1ccccc1NC(=O)Cn1c(-c2nonc2N)nc2ccccc21,19,2,9,1,124*,90*
c1csc(COc2ccccc2CNC2CCCCC2)c1,-4,3,2,3,-8,8
CN(C)CCCn1cnc2c(c1=N)C(c1ccccc1)c1ccc3ccccc3c1O2 (stereo not drawn),-10,x,x,1,90*,x
CCOC(=O)N1CCN(S(=O)(=O)c2ccc(C(=O)NNc3nc4cc(C)cc(C)c4s3)cc2)CC1,11,2,5,6,66*,23
CCOC(=O)C1(CCOc2ccccc2)CCN(Cc2ccc(-n3cccn3)cc2)CC1,6,0,12,-1,4,-25
Cc1c(-c2ccc(Cl)cc2)[n+](=O)c(-c2ccccc2)cn1[O-],-23,-3,-2,-4,-118,x
N#Cc1ccc(/C=N/NC(=O)c2cccc(S(=O)(=O)N3CCOCC3)c2)cc1,-18,-2,7,-5,-18,1
O=C1C2C3c4ccccc4C(c4ccccc43)[C@@H]2C(=O)N1c1cccnc1 (stereo partly drawn),-26,-2,4,-9,18,-6
CC(=O)Nc1ccc(NC(=O)c2sc3nc4n(c(=O)c3c2C)CCCCC4)cc1,-2,0,6,1,76*,9
COc1cc(/C=C/[N+](=O)[O-])ccc1OC(=O)/C=C/c1ccc(F)cc1,-26,x,x,-14,-72,x
